Experimental data: the supplement of paper PMC6555819

System: RARa homodimer (NR concentration 270 nM)
Experiment: PBM binding z-score (relative to random genomic background probes); higher = stronger binding; sequences stand for … in GC…GCGATTGACAGCGTAGAATGAAGG
In short: (§1)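 Antibodies against each partner of ligand-free nuclear receptor dimers (one per run) detected binding on custom Agilent 4×180K protein-binding microarrays after 1 h incubation. The double-stranded probes had 34-nt variable regions carrying direct-repeat seeds, single-nucleotide variants, half-site ablations and random human genomic background sequences. Binding z-scores, from regression-normalized fluorescence, use the random background probes as reference.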

Sequence	PBM binding z-score
ACTCGGAGGACAAGGGTCAGAGCTACGCCAGTGA	0.214
AGAATTAGGTTATACGTAGATCAGGGAAGAAAGT	0.896
ATATGTAGGTTATCGGTTCATTCAGTTTGCGCAT	1.25
TCTGCTAGGTCAGTTGGTAAGCTAACGAGCTGCC	-1.42
ACTAGCAGGCCAAGGGTCACTCAGGATTAGTCCG	0.739
CCTAGAAGGCCAGGGTCACTCAAGCATTTCGCTT	1.23
ATCTCTAGGTAAAGTTCAGTGTAAGATCGATAGA	1.49
CTAACTAGGTCAAGGACAGTGAATCTCCGCACGC	0.59
ACTATTAGGTGACTTAGGGCAACCGATACGACGC	1
CCTACTGGGCCAAAAAGATCATTGATGCCGATAA	0.184
CCAGACAGGTGAAAGGTAACTCGGTCTGGTACGC	0.392
TCTAGTTGGTCAAAGGTCACACATTCGAAATGCG	2.63
TCTAGTTGGTCGAAGGTCACACACTCGAAATGCG	1.25
ATCTCTAGCTAACCAAGTTCAGTGAATGCCGAAC	0.128
CGTCCAAGGTCAGCAAGTCAGTGAAAGCGACGTG	0.523
ATCGAAAGGTCGATGTGAGTATAGAGAAAGGGAA	0.145
TTACCAAGGTGAACGTCGTTGATCCCTCTGTAGA	-0.00319
AGAACGAGGGCACGCTGAGTTGATAGCAGAGTAG	0.0569
CATACAGGGTCAGCTAGGCGAGAGTAGGGACGGC	0.266
CGTCCATGGTCAATGCTAGGTCAGTGAAAGCATT	-0.251

Sequence	PBM binding z-score
CCGACTGGTGCAGAAAGGTTACCATACCATCCGG	-0.557
ATACGTAGGTTAGCTGGGGTCATTCAGACTAGGC	0.497
TCTAGTTGGTCACGGTGGTCACACACGACGGGTA	-0.155
ATATGTAGGTTAAGGGTTATTCAGGTTGGTTCGC	2.39
TCTGCTACGTCAGTTGGTCAGCTAACGAGCTGCC	-1.96
TCATATAGGTAAACAGGGGAAAGTCCGTAAGTTA	0.805
ACTATTAGTTGAGACGAGGGCAACCGCTAGGTTG	0.0804
TCTCTGAGGACACGAAAGGTCAGAGCTCGACATC	0.907
CCTAATGGGCCACGAAAGGTCATTGATTCAGTGA	0.945
TCTAGTTGGTCAAAGGTCACACGCTCGAAATGCG	3.91
CCTATTGGGCCATCAGGTCATTGATATCAACGTT	0.136
TGAATGAGGTTAAAGAGCAGGGAACGTGGCGTCG	0.12
GTTCGGAGGACAAGGTCAGAGCTTTGTCCGTAGA	-0.913
TCATATAGGTAATACAGGTGAAAGCCGGCATCTA	0.756
GCTTACGGGTCAAAGGTTATTGCATGAATAGAAT	1
TCTAGTAGGTTACCAATGGGGCATTCAGCTTTCT	5.32e-05
CGAACGATGGCATGAGTTGATAGCAAATGCCGAT	-0.0736
CCGACTGGGGCCGAAAGGTTACCATACCATCCGG	-0.324
CGTCCAAGGTCAAAGGTCAGTTAAGAGATGACGG	1.38
CCTAGCAGGCCAGGGTCACTCAAGCATTTCGCTT	-0.537

System: RARb:RXRa (NR concentration 270 nM, RXRa partner concentration 90 nM)
Experiment: as above
In short: as §1

Sequence	PBM binding z-score
ACTCGGAGGACAAGGGTCAGAGCTACGCCAGTGA	3.29
AGAATTAGGTTATACGTAGATCAGGGAAGAAAGT	0.776
ATATGTAGGTTATCGGTTCATTCAGTTTGCGCAT	1.32
TCTGCTAGGTCAGTTGGTAAGCTAACGAGCTGCC	3.29
ACTAGCAGGCCAAGGGTCACTCAGGATTAGTCCG	3.59
CCTAGAAGGCCAGGGTCACTCAAGCATTTCGCTT	3.06
ATCTCTAGGTAAAGTTCAGTGTAAGATCGATAGA	2.56
CTAACTAGGTCAAGGACAGTGAATCTCCGCACGC	4.08
ACTATTAGGTGACTTAGGGCAACCGATACGACGC	1.31
CCTACTGGGCCAAAAAGATCATTGATGCCGATAA	-0.239
CCAGACAGGTGAAAGGTAACTCGGTCTGGTACGC	1.2
TCTAGTTGGTCAAAGGTCACACATTCGAAATGCG	5.06
TCTAGTTGGTCGAAGGTCACACACTCGAAATGCG	3.51
ATCTCTAGCTAACCAAGTTCAGTGAATGCCGAAC	0.746
CGTCCAAGGTCAGCAAGTCAGTGAAAGCGACGTG	4.99
ATCGAAAGGTCGATGTGAGTATAGAGAAAGGGAA	3.26
TTACCAAGGTGAACGTCGTTGATCCCTCTGTAGA	1.77
AGAACGAGGGCACGCTGAGTTGATAGCAGAGTAG	2.52
CATACAGGGTCAGCTAGGCGAGAGTAGGGACGGC	4.04
CGTCCATGGTCAATGCTAGGTCAGTGAAAGCATT	2.17

Sequence	PBM binding z-score
CCGACTGGTGCAGAAAGGTTACCATACCATCCGG	1.43
ATACGTAGGTTAGCTGGGGTCATTCAGACTAGGC	2.93
TCTAGTTGGTCACGGTGGTCACACACGACGGGTA	1.93
ATATGTAGGTTAAGGGTTATTCAGGTTGGTTCGC	1.88
TCTGCTACGTCAGTTGGTCAGCTAACGAGCTGCC	-0.0758
TCATATAGGTAAACAGGGGAAAGTCCGTAAGTTA	0.676
ACTATTAGTTGAGACGAGGGCAACCGCTAGGTTG	1.15
TCTCTGAGGACACGAAAGGTCAGAGCTCGACATC	4.2
CCTAATGGGCCACGAAAGGTCATTGATTCAGTGA	4.16
TCTAGTTGGTCAAAGGTCACACGCTCGAAATGCG	4.97
CCTATTGGGCCATCAGGTCATTGATATCAACGTT	2.25
TGAATGAGGTTAAAGAGCAGGGAACGTGGCGTCG	1.94
GTTCGGAGGACAAGGTCAGAGCTTTGTCCGTAGA	3.13
TCATATAGGTAATACAGGTGAAAGCCGGCATCTA	0.757
GCTTACGGGTCAAAGGTTATTGCATGAATAGAAT	4.49
TCTAGTAGGTTACCAATGGGGCATTCAGCTTTCT	1.26
CGAACGATGGCATGAGTTGATAGCAAATGCCGAT	-0.391
CCGACTGGGGCCGAAAGGTTACCATACCATCCGG	2.01
CGTCCAAGGTCAAAGGTCAGTTAAGAGATGACGG	6.2
CCTAGCAGGCCAGGGTCACTCAAGCATTTCGCTT	2.73
